What follows are sequences tested against PUM1 PUF domain R4-NNV (Homo sapiens, UniProt Q14671 828-1176, H972N;Q975V) (assay: yeast three-hybrid, YBZ-1, SC-Leu-His + 0.5 mM 3-AT, 4 days). Settings: tags: N-Gal4 AD-HA kept; label: inside an RPR1-promoter hybrid RNA with tandem MS2 sites; ssRNA.
Method in brief: (§1)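 The interaction score is the log change in variant frequency from input to selection. Scores were computed in log2 with a pseudocount of 1 for absent variants, using Illumina sequencing of PCR-amplified repeat regions. The input came from four days on SC-Leu and the selection from four days on SC-Leu-His + 0.5 mM 3-AT. The cells were strain YBZ-1 (LexA–MS2 coat fusion, HIS3 reporter) co-expressing Pumilio-1 PUF domain libraries and matching RNA elements from a centromeric plasmid.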

Chain of PUM1 PUF domain R4-NNV (Q14671 828-1176 H972N/Q975V): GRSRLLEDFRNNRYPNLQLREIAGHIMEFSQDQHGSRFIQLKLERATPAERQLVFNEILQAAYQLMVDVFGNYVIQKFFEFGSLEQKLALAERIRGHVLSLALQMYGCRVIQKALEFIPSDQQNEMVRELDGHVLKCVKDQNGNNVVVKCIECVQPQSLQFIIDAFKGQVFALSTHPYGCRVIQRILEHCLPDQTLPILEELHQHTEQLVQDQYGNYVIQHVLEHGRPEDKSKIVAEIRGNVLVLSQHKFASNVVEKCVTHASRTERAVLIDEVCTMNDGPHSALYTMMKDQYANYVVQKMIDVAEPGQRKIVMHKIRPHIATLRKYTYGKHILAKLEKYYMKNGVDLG

| Sequence | binding signal |
| --- | --- |
| GGCUAGAACUAGUGGAUCCCCCGGCGCCCGGCGGCUCGAGCCCGGGUAAGUGUAUAUAGUCUGCAUGCCGCCGGGCGCCAUGCCUGCAGGUCGACUCUAGAAAACAUG | 3.42 log2 enrichment (interaction score) |
| GGCUAGAACUAGUGGAUCCCCCGGCGCCCGGCGGCUCGAGCCCGGGUAAGUGUAAAUAGUCUGCAUGCCGCCGGGCGCCAUGCCUGCAGGUCGACUCUAGAAAACAUG | 1.31 log2 enrichment (interaction score) |
| GGCUAGAACUAGUGGAUCCCCCGGCGCCCGGCGGCUCGAGCCCGGGUAAGUGUACAUAGUCUGCAUGCCGCCGGGCGCCAUGCCUGCAGGUCGACUCUAGAAAACAUG | 2.48 log2 enrichment (interaction score) |

The sequences below were run against PUM1 PUF domain R4-PYC (Homo sapiens, UniProt Q14671 828-1176, N971P;H972Y;Q975C) in the same assay as above. Settings: tags: N-Gal4 AD-HA kept; label: inside an RPR1-promoter hybrid RNA with tandem MS2 sites; ssRNA.
Method in brief: as §1

Chain of PUM1 PUF domain R4-PYC (Q14671 828-1176 N971P/H972Y/Q975C): as the sequence (Q14671 828-1176 H972N/Q975V) above, with N144P, N145Y, V148C counted along it

| Sequence | binding signal |
| --- | --- |
| GGCUAGAACUAGUGGAUCCCCCGGCGCCCGGCGGCUCGAGCCCGGGUAAGUGUAUAUAGUCUGCAUGCCGCCGGGCGCCAUGCCUGCAGGUCGACUCUAGAAAACAUG | 7.49 log2 enrichment (interaction score) |
| GGCUAGAACUAGUGGAUCCCCCGGCGCCCGGCGGCUCGAGCCCGGGUAAGUGUAAAUAGUCUGCAUGCCGCCGGGCGCCAUGCCUGCAGGUCGACUCUAGAAAACAUG | 7.66 log2 enrichment (interaction score) |
| GGCUAGAACUAGUGGAUCCCCCGGCGCCCGGCGGCUCGAGCCCGGGUAAGUGUACAUAGUCUGCAUGCCGCCGGGCGCCAUGCCUGCAGGUCGACUCUAGAAAACAUG | 6.68 log2 enrichment (interaction score) |

What follows are sequences tested against PUM1 PUF domain R4-VPG (Homo sapiens, UniProt Q14671 828-1176, N971V;H972P;Q975G) in the same assay as above. Settings: tags: N-Gal4 AD-HA kept; label: inside an RPR1-promoter hybrid RNA with tandem MS2 sites; ssRNA.
Method in brief: as §1

Chain of PUM1 PUF domain R4-VPG (Q14671 828-1176 N971V/H972P/Q975G): as the sequence (Q14671 828-1176 H972N/Q975V) above, with N144V, N145P, V148G counted along it

| Sequence | binding signal |
| --- | --- |
| GGCUAGAACUAGUGGAUCCCCCGGCGCCCGGCGGCUCGAGCCCGGGUAAGUGUAUAUAGUCUGCAUGCCGCCGGGCGCCAUGCCUGCAGGUCGACUCUAGAAAACAUG | 2.52 log2 enrichment (interaction score) |
| GGCUAGAACUAGUGGAUCCCCCGGCGCCCGGCGGCUCGAGCCCGGGUAAGUGUAAAUAGUCUGCAUGCCGCCGGGCGCCAUGCCUGCAGGUCGACUCUAGAAAACAUG | 3.14 log2 enrichment (interaction score) |
| GGCUAGAACUAGUGGAUCCCCCGGCGCCCGGCGGCUCGAGCCCGGGUAAGUGUACAUAGUCUGCAUGCCGCCGGGCGCCAUGCCUGCAGGUCGACUCUAGAAAACAUG | 2.82 log2 enrichment (interaction score) |

These sequences were tested against PUM1 PUF domain R4-GRC (Homo sapiens, UniProt Q14671 828-1176, N971G;H972R;Q975C) in the same assay as above. Settings: tags: N-Gal4 AD-HA kept; label: inside an RPR1-promoter hybrid RNA with tandem MS2 sites; ssRNA.
Method in brief: as §1

Chain of PUM1 PUF domain R4-GRC (Q14671 828-1176 N971G/H972R/Q975C): as the sequence (Q14671 828-1176 H972N/Q975V) above, with N144G, N145R, V148C counted along it

| Sequence | binding signal |
| --- | --- |
| GGCUAGAACUAGUGGAUCCCCCGGCGCCCGGCGGCUCGAGCCCGGGUAAGUGUAUAUAGUCUGCAUGCCGCCGGGCGCCAUGCCUGCAGGUCGACUCUAGAAAACAUG | 2.46 log2 enrichment (interaction score) |
| GGCUAGAACUAGUGGAUCCCCCGGCGCCCGGCGGCUCGAGCCCGGGUAAGUGUAAAUAGUCUGCAUGCCGCCGGGCGCCAUGCCUGCAGGUCGACUCUAGAAAACAUG | 4.62 log2 enrichment (interaction score) |
| GGCUAGAACUAGUGGAUCCCCCGGCGCCCGGCGGCUCGAGCCCGGGUAAGUGUACAUAGUCUGCAUGCCGCCGGGCGCCAUGCCUGCAGGUCGACUCUAGAAAACAUG | 0.93 log2 enrichment (interaction score) |

— paper PMC8384837, “Expanding the binding specificity for RNA recognition by a PUF domain”
